# High-throughput results: PubChem BioAssay, Sanford-Burnham Center for Chemical Genomics
# Hits are enriched below; roughly 4.1% of the tested compounds scored in any of these assays.
# p-CIP stab down: p/CIP-EGFP fusion destabilizers, primary screen, fluorescence, F442A cells. AID 1984, 2009. 16 h. Q05BA5. decrease of EGFP signal, % at 10 µM. 290,000 compounds, 0.01% hits;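 active = EGFP signal decrease of at least 30% at 10 µM or well 3 SD below plate mean, unless failing retest; inactive = the rest, including hits failing retest or dose response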
# MPTP block: mitochondrial permeability transition pore inhibitors, primary screen, biochemical, isolated mouse mitochondria, absorbance | Ca2+ swelling absorbance, 30 min | inhibition, % at 10 µM | 360,000 compounds, 1.4% hits | AID 602449, 2012;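 active = inhibition of 50% or more, scaled per plate between neutral and stimulator controls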;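 also: 0% = DMSO wells given calcium and 100% = 1 mM EGTA wells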
# MIN6 prolif: inducers of MIN6 beta-cell proliferation, primary screen, ATP luminescence, uHTS. 330,000 compounds, 0.29% hits. AID 2380, 2010. proliferation, % at 10 µM. MIN6 cells proliferation, ATPlite luminescence, 48 h; cells starved in 0.2% serum; 100% = growth in 10% serum;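 active = compounds whose signal lies at least 3.5 SD above the mean of all wells on their plate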;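 also: 0% = DMSO-treated cells in low-serum medium and 100% = 10% serum control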
# FAS TE block: FAS thioesterase domain inhibitors, primary screen, biochemical, fluorescence intensity, uHTS; Fatty acid synthase (Homo sapiens), P49327; recombinant FAS-TE, OMFH fluorogenic substrate, fluorescence endpoint; inhibition, % at 15 µM; 360,000 compounds, 0.67% hits;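 active = compounds whose normalised, plate-corrected inhibition of enzyme fluorescence in the single-dose primary screen is 50% or more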;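 also: 0% = DMSO with enzyme and 100% = substrate without enzyme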
# GRIN3A LBD mod: binders of NR3A ligand-binding domain, primary screen, biophysical, differential scanning fluorimetry, uHTS | Glutamate receptor ionotropic, NMDA 3A (GRIN3A) ligand-binding domain | NR3A LBD differential scanning fluorimetry, Tm shift; 0% = protein alone, 100% = glycine-bound protein | Tm shift relative to glycine control, % at 25 µM | 340,000 compounds, 2.5% hits;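 active = melting temperature shift of at least 10% of the positive control shift, at one fixed dose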
# Numbers without * were called inactive; x = no result given; ! = not confirmed by another sample.
SMILES,p-CIP stab down,MPTP block,MIN6 prolif,FAS TE block,GRIN3A LBD mod
COc1cncc(C#Cc2ccccn2)c1,x,1,x,-17,x
Cc1ccc(NC(=O)CSC(N)=O)cc1Cl,3,-2,-6,-236,-4
CCc1c(C)sc(NC(=O)c2cc(-c3ccco3)on2)c1C#N,-3,5,-2,8,-2
CC(=O)Nc1c(I)c(NC(C)=O)c(I)c(C(=O)O)c1I,-8,-1,-4,-7,13*!
CC(C)NC(=O)C1(C)CN(S(C)(=O)=O)CC(=O)N1C1CCCCCC1 (stereo unspecified),x,0,x,x,x
Cc1ccc(-c2cc(C#N)c(=O)n(Cc3c(Cl)cccc3Cl)c2)cc1,-20,-1,0,17,1
CCn1c2ccccc2c2cc(NC(=O)COC(=O)c3ccc(O)cc3)ccc21,x,-1,-7,20,15*
COCc1cc(/C=N\NC(=O)c2ccc(Cl)cc2)ccc1OC,4,5,2,-5,11*
COc1ccccc1Nc1nc(C)c(C(=O)Nc2ccccc2)s1,10,-2,-4,12,25*
CCOC(=O)c1cc(NC(=O)Nc2ccccc2Cl)c(C)nc1C,3,-1,1,4,-4
COc1ccc(/C=N/NC(=O)c2cccc([N+](=O)[O-])c2)c2ccccc12,13,1,-4,5,34*
COc1cc(NS(=O)(=O)c2ccc(NC(=S)NC(=O)c3sc4cc(F)ccc4c3Cl)cc2)nc(OC)n1,9,4,-2,4,17*
Nc1ccccc1N=Nc1ccccc1N,-2,0,-4,0,23*
CCN(C(=O)CCC(=O)N(CC)c1ccccc1)c1ccccc1,-4,1,-1,-20,1
COC(=O)CN1C(=S)N(c2ccc(Cl)cc2)C(=O)C1CC(=O)Nc1ccc(F)cc1 (stereo unspecified),-4,0,-2,23,27*
O=C(Nc1nc(-c2cccs2)cs1)c1ccc(Cl)s1,-9,4,-8,28,28*
N#Cc1c(SCC(=O)Nc2nc3ccccc3s2)sc2c(O)cc(=O)[nH]c12,x,0,-3,-1,5
Cc1ccc(Nc2nc3ccccc3s2)cc1,8,2,0,-4,22*
COc1cccc(OC)c1C(=O)Nc1cccc(S(=O)(=O)Nc2ccccc2Cl)c1,x,-1,-1,-2,0
CC(=O)N1CCN(S(=O)(=O)c2cccc(C(=O)OCC(=O)N(Cc3ccccc3)C(C)(C)C)c2)CC1,x,-1,1,5,0
COc1cccc(C(=O)NNC(=O)c2ccccc2)c1,-25,-1,3,-2,2
Cc1ccc(-c2ccnc(=S)[nH]2)cc1,-9,1,-4,-5,10*
COc1ccc(CCN=C(C)c2cc(C)c(C)cc2O)cc1OC,-25,0,0,-3,15*
COc1ccc(OC)c(-c2csc(NC(=O)COC(=O)c3ccc(NC(=O)CC#N)cc3)n2)c1,x,-1,-2,13,13*
O=C1NC(NS(=O)(=O)c2ccccc2)(C(F)(F)F)C(=O)N1c1ccc(F)cc1 (stereo unspecified),-9,0,0,-3,16*
SMILES,p-CIP stab down,MPTP block,MIN6 prolif,FAS TE block,GRIN3A LBD mod
CCn1cc(/C=N/NC(=O)c2cc3c(ccc4ccccc43)o2)c2ccccc21,-4,3,-1,28,26*
CC1(C)CC(Cc2ccc(C(=O)c3ccccc3)cc2)N(C(=O)OC(C)(C)C)N1 (stereo unspecified),x,0,x,-1,x
COc1ccc(Nc2nc(C)c(-c3ccccc3)s2)cc1,15,4,x,18,8
C[C@H](CO)N1C[C@H](C)[C@@H](CN(C)C(=O)Nc2ccc(C(F)(F)F)cc2)Oc2c(NC(=O)Nc3ccc(C(F)(F)F)cc3)cccc2C1=O,x,0,-5,79*,28*
O=S(=O)(Nc1nc2ccccc2nc1N1CCc2ccccc2C1)c1ccc(Br)cc1,-2,2,x,-8,10*
CCOc1cc(C=C2C(=O)c3ccccc3C2=O)ccc1OCC(=O)Nc1ccc(C)cc1,-4,0,-1,-5,14*
COc1ccccc1CCC(=O)Nc1nccs1,2,0,-3,0,-1
Cc1[nH]n(C(N)=S)c(=O)c1N=Nc1cccc(Cl)c1,-9,-1,-4,-6,10
O=C(/C=C/c1ccccc1)Nc1cccc(C(=O)NCCc2ccccc2)c1,x,2,x,8,17*
CCCCNC(=O)C1C(c2ccc(C(F)(F)F)cc2)=Nc2ccccc2N1C(C)=O (stereo unspecified),x,-2,x,x,x
O=C(NC(CSCc1ccccc1)C(=O)N/N=C/c1ccc(O)cc1O)c1ccc([N+](=O)[O-])cc1 (stereo unspecified),-23,0,-5,50,16*
COc1ccc(OC)c(CN2C(=O)CCC2(C)c2nnnn2-c2c(C)cccc2C)c1 (stereo unspecified),x,-1,x,-5,x
O=C(O)c1cccc(S(=O)(=O)Nc2cccc(S(=O)(=O)N3CCCC3)c2)c1,x,-1,-3,-8,1
Cc1ccc(S(=O)(=O)N(Cc2ccc(Cl)cc2)c2ccccc2C(=O)NCc2ccco2)cc1,-13,-1,0,37,4
O=C(CSCc1ccc(Cl)cc1)N/N=C/c1ccc(OCC(=O)Nc2ccccc2)cc1,-7,-7,-7,23,10*
COc1ccc(C(=O)N2CCCC(Nc3ccc(F)cc3)C2)c(OC)c1 (stereo unspecified),-2,1,7,-6,13*
CC(C)(C)OC(=O)N(CCc1ccccc1)Cc1cccc(OCc2cccc(NC(=O)C3CCCC3)c2)c1,x,1,x,19,1
NS(=O)(=O)c1ccc(-c2ccc(/C=N/NC(=O)c3ccccc3O)o2)cc1,4,4,-2,2,13*
Cc1cc2nc(-c3ccc(SCC(=O)Nc4ccc(S(=O)(=O)N5CCCC5)cc4)nc3)[nH]c2cc1C,-8,2,0,6,21*
COc1ccc(/C=C2/CCc3ccccc3C2=O)cc1OC,-1,3,-4,-1,10*
COc1ccc(CNC(=O)C(c2ccc(C)cc2)N(Cc2cccs2)C(=O)c2ccc3c(c2)OCCO3)cc1 (stereo unspecified),5,1,-5,34,-1
CC(C(=O)O)c1ccc(-c2ccccc2)c(F)c1 (stereo unspecified),10,0,1,-4,-1
C#CCOCCOCCOCCNc1nc(N2CCN(C(=O)CCCCCCCCCCNC(=O)[C@H](CCCCN)n3cc(C)nn3)CC2)nc(N2CCN(C(=O)CCCCCCCCCCNC(=O)[C@@H]([C@H](C)O)n3cc(C)nn3)CC2)n1,x,-4,-8,-20,26*
